Columns and labels:
Assay in all cases: PBM binding z-score (relative to random genomic background probes); higher = stronger binding; sequences stand for … in GC…GCGATTGACAGCGTAGAATGAAGG
[1] = test system: FXR:RXRa (NR concentration 270 nM, RXRa partner concentration 90 nM)
In short: (§1)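 Custom Agilent 4×180K protein-binding microarrays carried double-stranded probes. Their 34-nt variable regions held direct-repeat seeds, single-nucleotide variants, half-site ablations and random human genomic background sequences. Arrays were incubated 1 h with ligand-free nuclear receptor dimers in PBS pH 7.4, 2% milk, 0.02% Triton X-100, 1 mM DTT, 0.2 mg/mL BSA and 0.4 mg/ml salmon testes DNA. Antibodies against each partner (one per run) detected binding, and scanned fluorescence was regression-normalized. Binding z-scores use random background probes as reference.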

[2] = test system: LXRa:RXRa (NR concentration 270 nM, RXRa partner concentration 90 nM)
In short: as §1

[3] = test system: LXRa homodimer (NR concentration 270 nM)
In short: as §1

[4] = test system: LXRb:RXRa (NR concentration 270 nM, RXRa partner concentration 90 nM)
In short: as §1

[5] = test system: LXRb homodimer (NR concentration 270 nM)
In short: as §1

[6] = test system: PPARa:RXRa (NR concentration 270 nM, RXRa partner concentration 90 nM)
In short: as §1

[7] = test system: PPARg:RXRa (NR concentration 180 nM, RXRa partner concentration 90 nM)
In short: as §1

[8] = test system: PPARg:RXRa 270nM:90nM, anti-RXR (NR concentration 270 nM, RXRa partner concentration 90 nM)
In short: as §1

[9] = test system: PPARg:RXRa 30nM:10nM, anti-RXR (NR concentration 30 nM, RXRa partner concentration 10 nM)
In short: as §1

[10] = test system: PPARg:RXRa 90nM:30nM, anti-RXR (NR concentration 90 nM, RXRa partner concentration 30 nM)
In short: as §1

[11] = test system: PPARg:RXRa DBDmut IVT, anti-RXR (DBD mutation: RXRa K156A/R161A, NR concentration 270 nM, RXRa partner concentration 90 nM)
In short: as §1

[12] = test system: PPARg:RXRa IVT, anti-PPARg (NR concentration 270 nM, RXRa partner concentration 90 nM)
In short: as §1

[13] = test system: PPARg DBDmut:RXRa IVT, anti-PPARg (DBD mutation: PPARg1 K132A/R137A, NR concentration 270 nM, RXRa partner concentration 90 nM)
In short: as §1

[14] = test system: PPARg DBDmut IVT, anti-PPARg (DBD mutation: PPARg1 K132A/R137A, NR concentration 270 nM)
In short: as §1

[15] = test system: PPARg homodimer (NR concentration 180 nM)
In short: as §1

[16] = test system: PXR:RXRa (NR concentration 270 nM, RXRa partner concentration 90 nM)
In short: as §1

[17] = test system: PXR homodimer (NR concentration 270 nM)
In short: as §1

[18] = test system: RARa:RXR (NR concentration 270 nM, RXRa partner concentration 90 nM)
In short: as §1

[19] = test system: RARa homodimer (NR concentration 270 nM)
In short: as §1

[20] = test system: RARb:RXRa (NR concentration 270 nM, RXRa partner concentration 90 nM)
In short: as §1

Row | Sequence | PBM binding z-score [1] | PBM binding z-score [2] | PBM binding z-score [3] | PBM binding z-score [4] | PBM binding z-score [5] | PBM binding z-score [6] | PBM binding z-score [7] | PBM binding z-score [8] | PBM binding z-score [9] | PBM binding z-score [10] | PBM binding z-score [11] | PBM binding z-score [12] | PBM binding z-score [13] | PBM binding z-score [14] | PBM binding z-score [15] | PBM binding z-score [16] | PBM binding z-score [17] | PBM binding z-score [18] | PBM binding z-score [19] | PBM binding z-score [20]
1 | ATACCAAGGTGATTGTGAGGTCGTTGATACTAAC | 2.01 | 2.09 | 1.51 | 1.81 | 0.313 | 1.79 | 0.442 | 0.649 | 0.0726 | 0.48 | 0.693 | 1.27 | 0.771 | 0.654 | 1.27 | 3.13 | 2.05 | 2.22 | 0.72 | 1.41
2 | TCGAGTAGGTTACCAATGAGGCATTCAGCTTTCT | 0.0141 | 0.677 | -0.666 | 0.0718 | -1.38 | 1 | 0.215 | 1.15 | 1.28 | 1.22 | 3.32 | 2.35 | 0.0818 | -0.605 | -0.815 | -0.0047 | -0.892 | 0.302 | -1.06 | 0.723
3 | CATCCAAGGTCAAGGTCAGTGAAAGAGACTCGAA | 7.77 | 6.14 | 2.48 | 5.1 | 2.11 | 6.02 | 7.17 | 6.56 | 3.3 | 5.45 | 3.78 | 5.22 | 1.93 | 0.636 | 4.53 | 4.84 | 1.77 | 5.12 | 1.98 | 5.77
4 | GCTGCTAGGTCAACTGATGGTCAGCTACAGCTCG | 4.25 | 2.91 | 0.26 | 1.97 | 0.014 | 3.65 | 2.65 | 2.9 | 0.862 | 1.99 | 4.96 | 3.94 | -0.525 | -0.577 | 1.97 | 1.62 | -0.454 | 2.71 | -0.247 | 4.15
5 | CCACGGAGGACAACAGGAGGTCAGAGCTGCCAGA | 1.09 | 2.38 | 2.44 | 1.7 | -0.198 | 2.21 | 0.672 | 0.164 | -0.705 | -0.441 | -0.448 | 0.453 | -0.512 | -0.952 | 1.79 | 2.21 | 0.52 | 2.53 | 1.2 | 2.99
6 | TCATTTAGGTAAAAGGTGAAAGTCGGTGTGGTAA | 1.72 | 1.89 | 0.427 | 1.95 | 0.881 | 5.05 | 8.63 | 8.2 | 9.56 | 9.37 | 4.84 | 4.91 | 0.936 | 1.44 | 2.08 | 1.42 | 0.93 | 2.74 | 1.77 | 2.05
7 | AGTATTAGTTGAGACGAGGGCAACCGATAGGTTG | 0.842 | 0.556 | 0.129 | 0.258 | 0.115 | 0.567 | 0.552 | 0.313 | 0.0784 | 0.559 | -0.068 | 0.769 | 0.458 | 0.336 | 0.923 | 1.63 | 0.87 | 1.01 | 1.25 | 1.2
8 | CCTACTGGGGCAAGGTTACCATAACGCACAGCCA | 0.343 | 0.654 | -0.167 | 0.621 | -0.484 | 2.59 | 4.74 | 4.44 | 2.15 | 4.29 | 4.78 | 5.52 | 2.27 | 0.765 | 2.66 | 0.3 | -0.0906 | 0.631 | 0.512 | 1.7
9 | TCTTGTAGATCAGCAGGTTTAGAAAGCTGGCCAA | -0.241 | -0.13 | -0.52 | 0.0239 | -0.59 | 0.117 | -0.901 | 0.915 | 2.13 | 1.23 | 1.21 | -0.135 | -0.815 | -0.0639 | -0.866 | -0.251 | -0.893 | -0.334 | -0.74 | -0.387
10 | GGTACAGGGTCAAGGCCAGAGTACGCGTATTGAT | 6.7 | 3.85 | 0.0121 | 3.89 | -0.206 | 5.92 | 5.62 | 5.68 | 2.38 | 4.07 | 1.42 | 3.96 | 0.368 | 0.441 | 2.35 | 3.98 | 0.674 | 4.77 | 0.889 | 4.63
11 | GCAGACAGGCGAAACGCAGGTAACTCAGGGTGGC | -0.64 | -0.615 | -0.761 | -1 | -1.38 | -0.682 | 0.297 | -0.871 | -0.326 | -0.791 | -0.782 | -0.814 | -1.19 | -1.5 | -0.436 | -0.82 | -0.795 | -0.316 | -1.37 | -0.55
12 | TCTTGTAGATCAATAGAGGTTAAGAATGTGCGCT | 0.658 | 2.14 | 0.456 | 1.44 | 0.239 | 1.91 | 0.259 | 1.56 | 2.73 | 1.97 | 2 | 1.37 | 0.489 | 0.485 | 0.502 | 1.65 | 0.282 | 1.86 | 0.562 | 0.764
13 | TAGCCTAGGTCATTGGGCCTGTATAGTACGCATC | 4.24 | 3.47 | 0.96 | 2.39 | -0.0318 | 3.52 | 2.18 | 2.86 | 0.506 | 1.59 | 2.39 | 3.03 | -0.124 | -0.181 | 1.46 | 1.65 | -0.0817 | 2.37 | -0.457 | 3.55
14 | CGTCCAAGGTCATAGGAGGTCCGTGAAGACAGAT | 7.45 | 5.69 | 0.811 | 3.99 | 0.8 | 5.61 | 4.52 | 5.1 | 1.5 | 3.67 | 3.08 | 3.47 | 0.84 | 0.63 | 3.87 | 4.93 | 1.26 | 4.68 | 1.62 | 5.04
15 | AGAATGAGATTATACGTAGATCAGGGAAGAAAGT | -0.225 | -0.715 | -0.134 | -0.538 | -0.345 | -0.566 | 1.09 | -0.183 | 0.419 | -0.327 | -0.76 | -0.334 | 0.931 | 0.37 | -0.24 | -0.502 | 0.417 | -0.447 | 0.366 | -0.409

Source: the supplement of paper PMC6555819
